The supplement of paper PMC10646978
± gives the standard deviation.

Tests used:
Conditions in all cases: modulator concentration 10 µM
[1] = tested on: RAW-Dual (murine macrophage reporter line); experiment: NF-kB reporter (SEAP) activity fold change vs agonist alone; higher = enhanced NF-kB activity
How it was run: (§1)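 RAW-Dual murine macrophage reporter cells were seeded at 50 000 per well in 384-well plates and pre-incubated 1 hour at 37 °C with compound pin-transferred to 10 μM final. After 1 hour, a PRR agonist was added and cells incubated overnight. Supernatant NF-κB (SEAP, QUANTI-Blue, 620 nm absorbance) and IRF (Lucia luciferase, QUANTI-Luc, luminescence) signals were divided by the mean agonist-only control on the same plate to give fold change. Two replicate plates were averaged, with errors by propagation.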

[2] = tested on: RAW-Dual (murine macrophage reporter line); experiment: IRF reporter (Lucia luciferase) activity fold change vs agonist alone; higher = enhanced IRF activity
How it was run: as §1

[3] = tested on: RAW-Dual (murine macrophage reporter line); experiment: viability score (confluency relative to resting cells, overnight) (fraction); higher = more viable, active = viable (0.7 or more)
How it was run: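 Overnight exposure to 10 μM final compound was carried out on RAW-Dual macrophages in 384-well plates. IncuCyte software generated two confluency masks over all wells imaged with IncuCyte. The viability score gives confluency in relation to resting cells. A compound met the cutoff if each mask exceeded 70% of resting cells.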

[4] = agonist: CpG ODN 1826 0.5 ug/mL

| Structure (SMILES) | NF-kB reporter [1, 4] | NF-kB reporter ([1]; agonist: LPS 0.1 ug/mL) | NF-kB reporter ([1]; agonist: MPLA […]) | IRF reporter ([2]; agonist: 3'3'-cGAMP 10 ug/mL) | IRF reporter ([2]; agonist: LPS 0.1 ug/mL) | IRF reporter ([2]; agonist: MPLA […]) | viability score [3] |
| --- | --- | --- | --- | --- | --- | --- | --- |
| c1ccc(CCn2c3ccccc3c3nnc(SCCN4CCOCC4)nc32)cc1 | 0.859 ± 0.067 | 0.912 ± 0.11 | 1.01 ± 0.091 | 0.697 ± 0.042 | 1.2 ± 0.13 | 1.33 ± 0.18 | 1.01 (active) |
| CC(C)c1nc(CN(C)C(=O)N[C@@H](CCN2CCOCC2)C(=O)N[C@H](CC[C@H](Cc2ccccc2)NC(=O)OCc2cncs2)Cc2ccccc2)cs1 | 1.29 ± 0.073 | 0.959 ± 0.076 | 1.14 ± 0.036 | 0.687 ± 0.032 | 0.842 ± 0.11 | 0.839 ± 0.18 | 1 (active) |
| COc1ccc(C(=O)Nc2cccc([N+](=O)[O-])c2)cc1I | 1.03 ± 0.083 | 1.01 ± 0.071 | 0.95 ± 0.081 | 0.801 ± 0.037 | 1.02 ± 0.13 | 1.04 ± 0.23 | 0.997 (active) |
| O=C(NCCCOc1cccc2cccnc12)c1cnccn1 | 1.03 ± 0.059 | 0.979 ± 0.094 | 0.998 ± 0.035 | 0.95 ± 0.036 | 1.01 ± 0.052 | 0.99 ± 0.1 | 1 (active) |
| O=C(CCCn1c(=O)[nH]c2ccc(Br)cc2c1=O)NCC1CCCO1 (configuration not stated) | 0.965 ± 0.081 | 1.05 ± 0.099 | 0.931 ± 0.043 | 0.957 ± 0.057 | 1.04 ± 0.063 | 0.94 ± 0.25 | 1.02 (active) |
| CC(=O)OC1(C(C)=O)CCC2C3C=C(C)C4=CC(=O)CCC4(C)C3CCC21C (configuration not stated) | 1.18 ± 0.088 | 1.08 ± 0.054 | 1.21 ± 0.026 | 1.04 ± 0.069 | 0.875 ± 0.1 | 0.986 ± 0.14 | 0.995 (active) |
| O=S(=O)(Cc1cccc(F)c1)N1C2CCC1CC(Oc1cccnc1)C2 (configuration not stated) | 1.18 ± 0.07 | 1.1 ± 0.099 | 1.04 ± 0.054 | 0.986 ± 0.04 | 1.06 ± 0.052 | 1.04 ± 0.1 | 1 (active) |
| NCCCC(=O)O | 1.18 ± 0.28 | 0.974 ± 0.1 | 1.01 ± 0.083 | 0.981 ± 0.04 | 1.3 ± 0.19 | 1.3 ± 0.14 | 0.995 (active) |
| CCC(=O)c1ccc(N2CCCCCC2)c(F)c1 | 0.864 ± 0.067 | 0.96 ± 0.074 | 1.14 ± 0.16 | 1 ± 0.048 | 1.61 ± 0.1 | 2.1 ± 0.18 | 0.982 (active) |
| NC(=O)COc1ccc(Nc2nnc(-c3ccccc3)c3ccccc23)cc1 | 0.782 ± 0.083 | 0.806 ± 0.051 | 1.08 ± 0.093 | 0.747 ± 0.034 | 1.19 ± 0.069 | 1.23 ± 0.14 | 1.01 (active) |
| CCOC(=O)C1=C(C)OC(N)=C(C#N)C1c1cc(C)c(OC)cc1C (configuration not stated) | 0.925 ± 0.073 | 1.01 ± 0.11 | 0.898 ± 0.056 | 0.66 ± 0.11 | 0.987 ± 0.089 | 0.935 ± 0.17 | 1 (active) |
| CN(C)c1ncc(NC(=O)c2ccc(Oc3ncccn3)cc2)c(N(C)C)n1 | 0.856 ± 0.086 | 0.953 ± 0.075 | 0.849 ± 0.065 | 0.991 ± 0.053 | 1.2 ± 0.083 | 1.08 ± 0.14 | 0.985 (active) |
| CCOC(=O)Nc1ccc(NCc2ccc(F)cc2)nc1N.O=C(O)/C=C/C(=O)O | 1.21 ± 0.16 | 1.3 ± 0.34 | 0.885 ± 0.05 | 0.678 ± 0.043 | 1.3 ± 0.23 | 1.12 ± 0.09 | 0.977 (active) |
| COc1cccc(-c2csc(C(C#N)=CNc3cc(Cl)ccc3OC)n2)c1 | 0.939 ± 0.096 | 1.06 ± 0.083 | 0.963 ± 0.093 | 0.964 ± 0.024 | 1.24 ± 0.21 | 1.01 ± 0.26 | 1.01 (active) |
| Cc1ccnc2c1NC(=O)c1cccnc1N2C1CC1 | 1.19 ± 0.26 | 1.2 ± 0.3 | 0.967 ± 0.067 | 0.88 ± 0.035 | 1.34 ± 0.36 | 1.29 ± 0.097 | 0.994 (active) |
| O=C(Nc1ccc([N+](=O)[O-])cc1Cl)c1ccc([N+](=O)[O-])cc1 | 0.961 ± 0.083 | 1.07 ± 0.069 | 0.937 ± 0.06 | 0.937 ± 0.032 | 1.48 ± 0.11 | 1.23 ± 0.3 | 1.01 (active) |
| O=C(O)C(=O)O.c1ccc(SCCc2ccncc2)cc1 | 1.06 ± 0.12 | 1.04 ± 0.076 | 1 ± 0.056 | 1.05 ± 0.24 | 1.07 ± 0.09 | 1.19 ± 0.17 | 1 (active) |
| COc1cc2c(cc1OC)C1Cc3ccc(OC)c(OC)c3CN1CC2 (configuration not stated) | 0.932 ± 0.24 | 0.87 ± 0.044 | 0.949 ± 0.067 | 0.871 ± 0.052 | 1.09 ± 0.14 | 1.15 ± 0.17 | 1 (active) |
| COc1ccc(NC(=O)CN2C(=O)c3cccc4cccc(c34)C2=O)cc1 | 0.966 ± 0.059 | 0.998 ± 0.087 | 0.938 ± 0.063 | 0.939 ± 0.033 | 1.2 ± 0.11 | 1.1 ± 0.12 | 1 (active) |
| COc1ccc(-n2c(C)c([N+](=O)[O-])c3ccc(O)cc32)cc1 | 0.835 ± 0.15 | 1.26 ± 0.1 | 1.34 ± 0.17 | 0.393 ± 0.021 | 0.594 ± 0.089 | 0.601 ± 0.063 | 0.999 (active) |
| CCC(=O)Nc1ccc(NC(=O)c2ccco2)c(OC)c1 | 0.828 ± 0.065 | 0.831 ± 0.11 | 1.08 ± 0.12 | 0.934 ± 0.044 | 1.32 ± 0.11 | 1.42 ± 0.18 | 1.01 (active) |
| Brc1ccc2ncnc(Nc3ccccc3)c2c1 | 1.03 ± 0.12 | 1.25 ± 0.097 | 1.04 ± 0.029 | 0.357 ± 0.021 | 0.629 ± 0.039 | 0.731 ± 0.08 | 1 (active) |
| Cc1ccc(C23CC4CC(CC(CN)(C4)C2)C3)cc1.Cl | 0.827 ± 0.062 | 1.02 ± 0.063 | 1.95 ± 0.14 | 0.741 ± 0.031 | 1.27 ± 0.15 | 1.29 ± 0.13 | 0.46 (inactive) |
| CC1(C)[C@H](C(=O)O)N2C(=O)C[C@H]2S1(=O)=O | 0.998 ± 0.11 | 1.05 ± 0.079 | 1.06 ± 0.033 | 0.944 ± 0.072 | 0.931 ± 0.038 | 0.859 ± 0.068 | 0.994 (active) |
| COc1ccc(S(=O)(=O)N(CC(=O)Nc2ccccc2F)c2ccc(C)cc2)cc1OC | 0.984 ± 0.087 | 0.987 ± 0.057 | 0.933 ± 0.059 | 0.979 ± 0.024 | 1.54 ± 0.12 | 1.16 ± 0.26 | 1.01 (active) |
| Cc1cccc(Sc2nccn3c(=O)n(CC(=O)N4CCN(c5ccccc5)CC4)nc23)c1 | 0.924 ± 0.081 | 0.589 ± 0.067 | 0.664 ± 0.043 | 0.28 ± 0.024 | 0.6 ± 0.041 | 0.733 ± 0.12 | 0.983 (active) |
